Laboratory results taken from PubChem BioAssay (EPA / NIEHS).
Calls of active or inactive are those of the source. Rule for the calls: active = hit-call score of the fitted dose curve at least 0.9, where 1 is the maximum; inactive = score below 0.9.

assay: APR_HepG2_StressKinase_1hr: Apredica 1-hour HepG2 Assay for Stress Kinase (AID 2282906); settings: HepG2 stress kinase (phospho-c-Jun) imaging, actives raise or lower the signal
Protocol: APR_HepG2_1hr is a cell-based, multiplexed-readout assay that uses HepG2, a human liver cell line, with measurements taken at 1 hour after chemical dosing in a 384-well plate.APR_HepG2_StressKinase_1hr is one of 10 assay component(s) measured or calculated from the APR_HepG2_1hr assay. It is designed to make measurements of enzyme activity, a form of enzyme reporter, as detected with fluorescence intensity signals by HCS Fluorescent Imaging technology.Data from the assay component APR_HepG2_StressKinase_1hr was analyzed into 1 assay endpoint. This assay endpoint, APR_HepG2_StressKinase_1hr, was analyzed with bidirectional fitting relative to DMSO as the negative control and baseline of activity. Using a type of enzyme reporter, measures of protein for gain or loss-of-signal activity can be used to understand the signaling at the pathway-level as they relate to the gene . Furthermore, this assay endpoint can be referred to as a primary readout, because this assay has produced multiple assay endpoints where this one serves a signaling function. To generalize the intended target to other relatable targets, this assay endpoint is annotated to the cell cycle intended target family, where the subfamily is stress response.
Cells were treated with dimethyl sulfoxide (DMSO) as a solvent control at a final concentration of 0.5% v/v or with compounds in DMSO with a resulting final DMSO concentration of 0.5% v/v. Compound treatment was done at concentrations of 0.39, 0.78, 1.56, 3.12, 6.24, 12.5, 25, 50, 100, and 200 uM in duplicate on each plate. Cells were treated with compounds for 1, 24, or 72 hr. Carbonyl […] m-chloro-phenylhydrazone (CCCP) and taxol were used as positive controls for mitochondrial function and cytoskeletal stability, respectively; DMSO served as the negative control for this experiment. Cells were fixed by the direct addition of 50 uL formaldehyde in Hank's Balanced Salt Solution (HBSS) to a final concentration of 3.7%. After incubation in the fixation medium for 30 min at room temperature (293-298 K), cells were rinsed twice with HBSS and treated with cell permeabilization buffer (16 uL of 0.5% Triton X-100) for 10 min at room temperature (293-298 K) before labeling. For mitochondrial membrane potential and mitochondrial measurements, pre-fixed cells were incubated with 50 uL of MitoTracker Red CMXRos (Invitrogen) at a concentration of 250 nM for 30 min before fixation. In the remaining cases, post-fixed cells were labeled by incubation with a multiplexed mixture of primary antibodies in HBSS for 60 min at room temperature (293-298 K) to detect immunoreactivity of c-Jun (1:500), phospho-histone H3 (1:100), phospho-histone H2A.x (1:200), p53 (1:400), alpha-tubulin (1:200) and Hoechst 33342 (2 ug/mL). Cells were labeled for multiplexed imaging on two separate plates: a) Hoechst 33342, MitoTracker Red, phospho-histone H3, and alpha-tubulin, and b) Hoechst 33342, phospho-histone H2A.x, and c-Jun. A final rinse with HBSS (50 uL) was performed before analysis. The primary and secondary antibodies for the proteins were phospho-histone H3 (rabbit anti-phospho-histone H3 and FITC-donkey anti-rabbit IgG), phospho-histone H2A.x (mouse anti-phospho-histone H2A.x and FITC-donkey anti-mouse IgG), c-Jun (rabbit anti-phospho-c-Jun and Cy3-donkey anti-rabbit IgG), p53 (sheep anti-p53 and Cy5-donkey anti-sheep IgG), alpha-tubulin (mouse anti-alpha-tubulin and Cy5-donkey anti-mouse IgG). These antibodies are available as the CellCiphr HepG2 assay kit (Millipore).Digital images of each well were captured using a Cellomics ArrayScan VTI (Thermo Scientific Cellomics) (0.8 NA objective, 0.63x optical coupler, and XF-93 filter set) at 20x magnification. The images were acquired using the autofocus feature of the ArrayScan instrument, which entails the following steps. First, the camera focuses on channel 1 (Hoechst 33342), where nuclei are identified. Second, a Z offset of 1 um is used for capturing mitochondria (MitoTracker Red). […]

| SMILES | outcome | AC50 |
| --- | --- | --- |
| CCNc1nc(Cl)nc(NC(C)(C)C#N)n1 | inactive | – |
| Cc1ccn2nc(S(=O)(=O)Nc3c(F)cccc3F)nc2n1 | inactive | – |
| CCOP(=S)(OCC)Oc1cc(C)nc(C(C)C)n1 | inactive | – |
| CN(C)C(=O)Nc1cccc(C(F)(F)F)c1 | inactive | – |
| CN1COCN(Cc2cnc(Cl)s2)C1=N[N+](=O)[O-] | inactive | – |
| CN(C)NC(=O)CCC(=O)O | inactive | – |
| COP(=O)(OC)SCn1c(=O)oc2cc(Cl)cnc21 | inactive | – |
| COc1ccc(C(=CC(=O)N2CCOCC2)c2ccc(Cl)cc2)cc1OC | inactive | – |
| CSc1nc(NC(C)C)nc(NC(C)C)n1 | inactive | – |
| C=C(C)[C@H]1Cc2c(ccc3c2O[C@@H]2COc4cc(OC)c(OC)cc4[C@@H]2C3=O)O1 | inactive | – |
| CON=C(C(=O)OC)c1ccccc1CON=C(C)c1cccc(C(F)(F)F)c1 | inactive | – |
| CCC(CC)Nc1c([N+](=O)[O-])cc(C)c(C)c1[N+](=O)[O-] | inactive | – |
| CC1(C(=O)Nc2ccc(O)c(Cl)c2Cl)CCCCC1 | inactive | – |
| CC(C)=CC1C(C(=O)OCN2C(=O)C3=C(CCCC3)C2=O)C1(C)C (stereo not given) | inactive | – |
| CCC(=O)Nc1ccc(Cl)c(Cl)c1 | inactive | – |
| CC1=NNC(=O)N(/N=C/c2cccnc2)C1 | inactive | – |
| CCc1cccc(C)c1N(C(=O)CCl)C(C)COC (stereo not given) | inactive | – |
| CCCCN(CC)c1c([N+](=O)[O-])cc(C(F)(F)F)cc1[N+](=O)[O-] | inactive | – |
| CCCCOC(=O)[C@@H](C)Oc1ccc(Oc2ccc(C#N)cc2F)cc1 | inactive | – |
| CCCCOC(=O)c1ccccc1C(=O)O | inactive | – |

| SMILES | outcome | AC50 |
| --- | --- | --- |
| FC(F)C(F)(F)OCC(Cn1cncn1)c1ccc(Cl)cc1Cl (stereo not given) | inactive | – |
| CCCSP(=O)(OCC)SCCC | inactive | – |
| CC[C@H](C)[C@H]1O[C@]2(C=C[C@@H]1C)C[C@@H]1C[C@@H](C/C=C(\C)[C@@H](O[C@H]3C[C@H](OC)[C@@H](O[C@H]4C[C@H](OC)[C@@H](NC)[C@H](C)O4)[C@H](C)O3)[C@@H](C)/C=C/C=C3\CO[C@@H]4[C@H](O)C(C)=C[C@@H](C(=O)O1)[C@]34O)O2 | – | 17.6 µM (active) |
| Nc1nc(N)nc(NC2CC2)n1 | inactive | – |
| CCOC(=O)CC(SP(=O)(OC)OC)C(=O)OCC (stereo not given) | inactive | – |
| CC(COc1ccc(Oc2ccccc2)cc1)Oc1ccccn1 (stereo not given) | inactive | – |
| CSC1=N[C@@](C)(c2ccccc2)C(=O)N1Nc1ccccc1 | inactive | – |
| CSc1nnc(C(C)(C)C)c(=O)n1N | inactive | – |
| Cc1cc(C2CC2)nc(Nc2ccccc2)n1 | inactive | – |
| CCCSP(=O)(OCC)Oc1ccc(Br)cc1Cl (stereo not given) | inactive | – |
| CCOP(=S)(OCC)SCCSCC | inactive | – |
| CCOP(=O)(OCC)Oc1cc(C)nc(C(C)C)n1 | inactive | – |
| O=C(O)c1cc(Oc2ccc(C(F)(F)F)cc2Cl)ccc1[N+](=O)[O-] | inactive | – |
| CCc1cnc(C2=NC(C)(C(C)C)C(=O)N2)c(C(=O)O)c1 (stereo not given) | inactive | – |
| S=C1NCCN1 | inactive | – |
| COc1cccc(C(=O)NN(C(=O)c2cc(C)cc(C)c2)C(C)(C)C)c1C | inactive | – |
| O=[N+]([O-])c1cc(C(F)(F)F)c(Cl)c([N+](=O)[O-])c1Nc1ncc(C(F)(F)F)cc1Cl | – | 9.87 µM (active) |
| CNc1cnn(-c2cccc(C(F)(F)F)c2)c(=O)c1Cl | inactive | – |
| C#CCC1=C(C)C(OC(=O)C2C(C=C(C)C)C2(C)C)CC1=O (stereo not given) | inactive | – |
| COP(=O)(OC)OC(Br)C(Cl)(Cl)Br (stereo not given) | inactive | – |
